From PubChem BioAssay
WRN helicase inh: qHTS for Inhibitors of WRN Helicase; Bifunctional 3'-5' exonuclease/ATP-dependent helicase WRN (Homo sapiens), Q14191; WRN helicase unwinding, fluorescent forked duplex, kinetic; Potency, µM (series often up to 114 µM), for inactives: top-dose activity change, negative = inhibition, actives largely listed as inhibitors; 360,000 tested, 0.46% active; note: potency is the fitted concentration of half-maximal effect; nearly all actives have a fitted effect of over 55% in size
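Kinetic red-fluorescence monitoring (525/598 nm) tracks WRN helicase activity after 100 nM fluorophore-quencher forked duplex and 2 mM ATP are added to 20 nM enzyme pretreated 15 min at room temperature with compound.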
Tb PGK inh: qHTS Assay to Find Inhibitors of Phosphoglycerate Kinase; PGK/GAPDH coupled, Kinase-Glo luminescence, 60 min; Potency, µM (series often up to 57.5 µM), for inactives: top-dose activity change, negative = inhibition, most hits filed as inhibitors; 380,000 tested, 0.043% active; note: potency is the fitted concentration of half-maximal effect; nearly all actives have a fitted effect of over 60% in size
Target sequence (P07378 whole entry, looked up): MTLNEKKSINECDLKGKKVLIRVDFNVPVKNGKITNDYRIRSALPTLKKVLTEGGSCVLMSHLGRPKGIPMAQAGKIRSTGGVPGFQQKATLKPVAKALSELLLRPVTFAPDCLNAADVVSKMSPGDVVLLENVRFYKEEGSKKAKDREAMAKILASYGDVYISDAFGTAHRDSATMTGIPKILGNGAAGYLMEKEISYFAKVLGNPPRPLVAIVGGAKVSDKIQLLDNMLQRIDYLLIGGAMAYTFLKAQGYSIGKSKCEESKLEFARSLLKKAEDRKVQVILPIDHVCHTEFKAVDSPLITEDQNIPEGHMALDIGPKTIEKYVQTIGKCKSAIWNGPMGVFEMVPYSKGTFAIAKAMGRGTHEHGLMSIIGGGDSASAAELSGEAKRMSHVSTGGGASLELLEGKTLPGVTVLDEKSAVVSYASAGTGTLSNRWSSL
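Luminescent ATP detection (Kinase-Glo Plus) follows a 60-minute room-temperature incubation, with wells lacking PGK as controls. Buffer: 100 mM TEA (pH 7.6), 5 mM MgCl2, 0.01% Tween-20. Coupling enzyme GAPDH (100 nM final) supplies unstable 1,3-BPG in-well.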
Tb PFK inh: qHTS Assay to Find Inhibitors of T. brucei phosphofructokinase | ATP-dependent 6-phosphofructokinase (Trypanosoma brucei brucei), O15648 | T. brucei PFK, ADP-Glo luminescence | Potency, µM (series often up to 57.5 µM), without a hit: at the top dose activity, negative = inhibition, usual class: inhibitors | 330,000 tested, 0.17% active;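 note: potency is the fitted concentration of half-maximal effect; 0% = uninhibited 1x PFK enzyme wells and -100% = no-enzyme wells; nearly all actives have a fitted effect of over 60% in size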
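1.25 nM PFK with 0.5 mM F6P and 0.1 mM ATP in 0.1 M TEA pH 8.0, 5 mM MgCl2, incubated 45 min at room temperature; ADP measured by ADP-Glo luminescence; compounds titrated up to 57 uM.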
TDP1 block: qHTS Assay for Inhibitors of Tyrosyl-DNA Phosphodiesterase (TDP1). AID 485290, 2010. Tyrosyl-DNA phosphodiesterase 1 (Homo sapiens), Q9NUW8. Potency, µM (titrated, usually from 130 µM), for the others: at the highest dose activity change, negative = inhibition, hits mostly inhibitors. recombinant TDP1, AlphaScreen DNA substrate cleavage. 350,000 tested, 0.28% active; note: potency is the fitted concentration of half-maximal effect; nearly all actives have a fitted effect of over 40% in size
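E. coli-derived human Tdp1, 1 nM final. Cpd preinc 15 min RT; substrate 15 nM final, 5 min RT; AS bead mix 10 ug/ml final, 10 min RT. Signal loss = tyrosine-FITC cleavage. No-enzyme wells = max signal.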
FEN1 inhibitor: qHTS Assay for the Inhibitors of Human Flap endonuclease 1 (FEN1); 390,000 tested, 0.35% active; P39748; Recombinant FEN1 flap cleavage, fluorescence, 15 min; Potency, µM (doses to about 114 µM), inactives show at the highest dose activity change, negative = inhibition, most hits filed as inhibitors; note: potency is the fitted concentration of half-maximal effect; nearly all actives have a fitted effect of over 65% in size
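FEN1 at 10 nM, compound pretreatment for 15 min (room temperature), 50 nM final substrate to initiate; endpoint reads at 0 and 15 min; DMSO-only plates used as vehicle background.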
PI5P4Ka inh: qHTS for Inhibitors of phosphatidylinositol 5-phosphate 4-kinase (PI5P4K); max response, %; AID 652105, 2013; 330,000 tested, 1.2% active; Phosphatidylinositol 5-phosphate 4-kinase type-2 alpha (Homo sapiens), P48426; PI5P4Kalpha enzyme, ADP-Glo luminescence, 60 min; stronger effect = lower value; active = max response of -50% or lower; inconclusive = between -30% and -50%; inactive = -30% or higher; note: value at the top dose of about 77 µM
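ADP-Glo luminescence end-point read after a 60 min room-temperature kinase reaction of PI5P4Kalpha plus substrate, initiated with ATP at 5 microM final. Buffer: 0.038 M HEPES pH 7.4, EGTA, 0.1% CHAPS, 5% DMSO.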
* = called active by the depositor; i = inactive; u = inconclusive; x = no result given; [ ] = remark or other dose. Most compounds without a hit are left out; they make up all but 1.5% or so of the library. Unless noted, calls come from the whole dose curve; as a rule, active = well fitted curve in the direction sought with a large enough effect; inconclusive = small, poorly fitted or top-dose-only effect, or another doubt; inactive = no such curve, though single readings can be large; an effect the other way counts as inactive or inconclusive. Unless noted, % is set by controls: 0 for no effect and ±100 for the full control effect.

SMILES | WRN helicase inh | Tb PGK inh | Tb PFK inh | TDP1 block | FEN1 inhibitor | PI5P4Ka inh
NC(=O)c1ccc2c(=O)n3c(-c4cc(Cl)c(N)c(Cl)c4)csc3nc2c1 | -35% | -13% | -1% | 79µM* | u | -10
O=C(OCc1cc(=O)n2ccsc2n1)c1ccccc1NCCO | -11%[11.6 µM] | -8% | u | 45µM* | 9% | u
Cc1ccc2c(/C=C/c3ccc(N(C)C)cc3)ccnc2c1 | x | x | x | x | -10% | x
COc1cccc(C2=Nn3c(nnc3-c3ccccc3C)SC2)c1 | x | x | x | 21% | x | x
CC1CC=CC2C1C(=O)N(Cc1ccccc1)C2c1ccc2ccccc2c1 (centres undefined) | x | x | x | 1% | -25% | x
CCOc1cc(/C=C2\C(=O)N(Cc3ccc(C)cc3)C(C)=C2C(=O)OC)ccc1O | 79µM* | 4% | -5% | 11% | -5% | 3
O=C1C=CC(=O)N1N(c1ccccc1)c1ccccc1 | 35µM* | -3% | -2% | 8% | -14% | -28
C[C@H]1CC2[C@@H]3CCC4=CC(=O)C=C[C@]4(C)[C@@]3(F)[C@@H](O)C[C@]2(C)[C@@]1(O)C(=O)CO (some centres undefined) | x | x | x | 4% | x | x
N#CC1=C2SCN(Cc3ccccc3)CN2C(=O)CC1c1ccc2c(c1)OCO2 (centres undefined) | -35% | -1% | -17% | -2% | 8% | -58*
C/C(=N\NC(=O)c1cc(O)ccc1O)c1cccc(NC(=O)c2cccc(Cl)c2)c1 | -20%[11.6 µM] | -9% | -5% | -3% | u | u
O=C(NNC(=S)Nc1ccccc1)c1ccncc1 | -23% | -8% | 16% | 8% | -1% | -6
COc1cc(Cl)c(C)cc1NC(=O)C(OC(=O)CNC(=O)c1ccccc1)c1ccccc1 (centres undefined) | x | x | x | -2% | x | x
CCC(N)(C(=O)O)c1ccc(C(=O)O)cc1 (centres undefined) | x | x | x | 5% | x | x
CN(C)S(=O)(=O)c1ccc(-c2csc(N/N=C/c3ccc(O)cc3)n2)cc1 | -12% | -3% | -7% | 7% | 3% | -63*
O=C1/C(=C\c2ccco2)SC(=S)N1C1CCCCC1 | x | x | 4% | x | x | x
Cc1ccc(-c2cc(C(=O)NN3CCOCC3)c3cc(Br)ccc3n2)o1 | -7% | -3% | -2% | 3% | -10% | -29
CCOc1ccccc1-c1nnc2n1N=C(c1ccc(OC)c(OC)c1)CS2 | x | x | x | -11% | x | x
CCCCNC(=O)[C@@H]1CC=C[C@@H]2CCN(CCCC)C(=O)[C@@H]21 | x | x | x | x | -4% | x
O=C(CSc1nc(-c2ccccc2)nc2ccc(F)cc12)Nc1cccc(C(=O)O)c1 | -21% | -13% | 2% | 79µM* | u | -50*
CC(=O)Oc1ccc2nonc2c1OC(C)=O | x | x | x | -10% | 10µM* | x
CSC1=NSC2=NC(=O)/C(=C\c3coc4ccccc4c3=O)C(=N)N12 | 56µM* | -1% | 0% | -3% | 79µM* | -57*
NC(=S)N/N=C/c1coc2ccc(Br)cc2c1=O | -5% | -12% | -4% | -5% | -12% | -22
Cc1cccc(/C=C(\C(=O)O)c2ccc(S(=O)(=O)N3CCCC3)s2)c1 | u | -8% | -25% | 11µM* | 1% | -25
COc1ccc(C(=O)c2cn(Cc3ccc(F)cc3)c3c(F)cc(F)cc3c2=O)cc1 | x | i | x | 6% | 89µM* | x
CCOC(=O)C1(Cc2ccc(OC)cc2)CCN(C(=O)C2=CCCC2)CC1 | 10% | i | 1% | -1% | 10% | -94*
SMILES | WRN helicase inh | Tb PGK inh | Tb PFK inh | TDP1 block | FEN1 inhibitor | PI5P4Ka inh
Cc1ccc(NC(=S)Nc2cccc(-c3n[nH]c(=S)o3)c2)cc1 | -24% | 0% | 0% | -4% | -12% | -68*
CCn1c(SC(C)C(=O)O)nc2sc3c(c2c1=O)CCC3 (centres undefined) | 56µM* | -16% | u | 11µM* | -19% | u
CCCCCCCCCCCCCCCCCCN(CCCCCCCCCCCCCCCCCC)c1ccc(/C=C/c2ccc(C=O)cc2)cc1 | x | x | x | x | -4% | x
Cc1ccc(-n2c(CCc3nc4ccccc4[nH]3)n[nH]c2=S)cc1 | -35% | 0% | 0% | 6% | 9% | -58*
O=C(CSc1nnc(SCc2ccc(Cl)cc2)s1)N/N=C/c1ccc(Cl)cc1Cl | 12% | 1% | 2% | 0% | 19% | -1
COc1ccc(N=C2SCC(=O)N2C)cc1 | 2% | 3% | x | x | x | 0
